Bioassay records as filed in PubChem BioAssay.
HP1b binding inh: blocks HP1-beta chromodomain binding to methylated histone tails. P83916. AlphaScreen HP1-beta / biotin-H3K9me3 peptide binding. Potency, µM (highest dose often 114 µM), inactives show at the top dose activity change, negative = inhibition, hits mostly inhibitors. hit rate 0.56% among 390,000. AID 540317; further: potency means the concentration at half of the fitted maximal effect; nearly all actives have a fitted effect of over 70% in size
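HP1-beta protein (50 nM final) preincubated 30 min at room temperature with biotinylated H3(1-18)K9me3 peptide (50 nM) in PBS pH 7.4, 0.01% Tween-20, then compound added for 30 min. AlphaScreen streptavidin donor/nickel chelate acceptor beads (10 ug/mL final), 30 min dark, luminescence read.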
BAZ2B block: BAZ2B (human) inhibition; Q9UIF8; AlphaScreen BAZ2B-H3K14Ac peptide displacement; Potency, µM (titrated, usually from 114 µM), inactives show at the top dose activity change, negative = inhibition, usual class: inhibitors; hit rate 4.4% among 360,000; further: potency means the concentration at half of the fitted maximal effect; on the % scale 0 is the no-effect control and ±100 the full control effect; nearly all actives have a fitted effect of over 60% in size
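AlphaScreen displacement of biotin-H3(5-23)K14Ac peptide (50 nM final) from BAZ2B (50 nM final) in PBS pH 7.4, 0.01% Tween-20; complex preformed 30 min RT, then compounds (top 110 uM) 30 min RT, beads 20 min dark.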
PLK1 PBD inh: inhibitors of human PLK1 polo-box domain binding. P53350. Plk1 PBD binding of FITC phosphopeptide, fluorescence polarization. Potency, µM, without a hit: max response, negative = inhibition, hits mostly inhibitors. hit rate 2.8% among 360,000. AID 720504; further: potency means the concentration at half of the fitted maximal effect; series mostly up to about 57 µM; on the % scale 0 is the no-effect control and ±100 the full control effect; nearly all actives have a fitted effect of over 65% in size
G9a block: inhibitors of human histone lysine methyltransferase G9a | Potency, µM (top dose mostly 102 µM), for inactives: at the highest dose activity, negative = inhibition, usual class: inhibitors | hit rate 8.8% among 350,000 | G9a H3K9 monomethylation, AlphaScreen, 2 h | Q96KQ7; further: potency means the concentration at half of the fitted maximal effect; on the % scale 0 is the no-effect control and ±100 the full control effect; nearly all actives have a fitted effect of over 75% in size
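Signal arises when biotinylated H3K9 peptide, once monomethylated, bridges streptavidin donor and antibody-captured acceptor beads. Enzyme at 20 nM was preincubated 15 min with test compounds; peptide 500 nM and SAM 20 uM then reacted for 2 h.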
PI5P4K alpha inh: blocks human PI5P4K alpha kinase activity. max response, %. hit rate 1.2% among 330,000. PI5P4Kalpha enzyme, ADP-Glo luminescence, 60 min; active compounds read low. P48426; active means max response of -50% or lower; inconclusive means between -30% and -50%; inactive means -30% or higher; further: value at the top dose of about 77 µM; on the % scale 0 is the no-effect control and ±100 the full control effect
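Controls without substrate or without enzyme flank wells where PI5P4Kalpha converts substrate using 5 microM ATP (final). Incubation lasts 60 minutes at room temperature; ADP formed is read by ADP-Glo luminescence.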
JMJD2A Tudor: blocks the human JMJD2A Tudor domain; AlphaScreen JMJD2A-Tudor / H3K4me3 peptide binding; Potency, µM (titrated, usually from 114 µM), inactives show at the highest dose activity change, negative = inhibition, actives largely listed as inhibitors; hit rate 4.4% among 390,000; further: potency means the concentration at half of the fitted maximal effect; on the % scale 0 is the no-effect control and ±100 the full control effect; nearly all actives have a fitted effect of over 50% in size
Target sequence (O75164 whole entry, looked up, the tested form may be a part): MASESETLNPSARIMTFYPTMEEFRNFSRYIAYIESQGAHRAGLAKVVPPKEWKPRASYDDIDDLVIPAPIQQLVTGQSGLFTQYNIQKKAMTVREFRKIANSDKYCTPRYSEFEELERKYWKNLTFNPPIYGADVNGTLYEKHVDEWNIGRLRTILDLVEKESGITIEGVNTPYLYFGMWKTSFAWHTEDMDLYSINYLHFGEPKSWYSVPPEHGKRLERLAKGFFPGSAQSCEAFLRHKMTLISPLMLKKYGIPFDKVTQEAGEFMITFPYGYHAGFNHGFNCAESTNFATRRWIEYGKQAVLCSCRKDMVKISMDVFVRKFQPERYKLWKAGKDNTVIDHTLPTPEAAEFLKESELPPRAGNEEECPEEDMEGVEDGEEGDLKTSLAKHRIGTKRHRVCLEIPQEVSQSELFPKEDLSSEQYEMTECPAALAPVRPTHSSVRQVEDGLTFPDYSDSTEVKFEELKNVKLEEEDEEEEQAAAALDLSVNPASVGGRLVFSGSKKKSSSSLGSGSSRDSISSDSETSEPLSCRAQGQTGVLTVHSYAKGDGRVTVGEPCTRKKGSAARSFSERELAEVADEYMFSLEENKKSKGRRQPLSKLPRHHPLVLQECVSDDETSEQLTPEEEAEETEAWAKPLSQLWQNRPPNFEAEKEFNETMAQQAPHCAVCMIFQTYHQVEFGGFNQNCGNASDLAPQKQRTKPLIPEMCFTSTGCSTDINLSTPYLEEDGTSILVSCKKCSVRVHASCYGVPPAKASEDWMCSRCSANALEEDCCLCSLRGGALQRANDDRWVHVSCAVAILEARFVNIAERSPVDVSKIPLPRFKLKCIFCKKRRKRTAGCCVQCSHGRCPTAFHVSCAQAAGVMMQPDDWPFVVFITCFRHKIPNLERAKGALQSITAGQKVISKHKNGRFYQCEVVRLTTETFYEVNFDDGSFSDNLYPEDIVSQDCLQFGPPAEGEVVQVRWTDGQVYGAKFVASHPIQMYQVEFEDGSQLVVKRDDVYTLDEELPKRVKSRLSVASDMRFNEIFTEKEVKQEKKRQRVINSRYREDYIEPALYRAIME
An asterisk follows results filed as active; ? = inconclusive; . = not tested or not shown; [ ] = another dose, or the depositor's remark. A selection: hits, their analogues and other compounds. The true share with any hit is near 12%. Unless noted, the call rests on the fitted dose curve; in most records, active means well fitted curve in the direction sought with a large enough effect; inconclusive means small, poorly fitted or top-dose-only effect, or another doubt; inactive means no such curve, though single readings can be large; an effect the other way counts as inactive or inconclusive.

SMILES | HP1b binding inh | BAZ2B block | PLK1 PBD inh | G9a block | PI5P4K alpha inh | JMJD2A Tudor
O=C(CCCCCN1C(=O)C2C3C=CC(C3)C2C1=O)Nc1nccs1 (stereo not drawn) | 49% | -5% | 2% | 1% | -8 | -5%
COc1cc(-c2ncc3ccccn23)cc(OC)c1OC | 50µM* | 45µM* | -12% | 25µM* | 0 | 11µM*
Cc1cc(SCc2ccccc2Cl)nc(=O)[nH]1 | 30% | ? | 4% | 0%[0.501 µM] | 4 | -1%
Cn1c(=O)c(C(=O)COC(=O)c2cc(-c3ccco3)nc3ccccc23)c(N)n(Cc2ccccc2)c1=O | . | 45µM* | . | 8.9µM* | . | .
COc1ccc(NC(=S)NC(=O)C2CCC2)cc1 | 65% | -2% | -9% | . | -2 | -33%
CCc1cccc(NC(=O)CCNS(=O)(=O)c2ccc3c(c2)CCN3C(C)=O)c1 | 59% | . | . | 6%[59 µM] | . | -1%
Cc1ccc(C(=O)OCC(=O)c2ccc(CC(=O)N3CCOCC3)s2)c(C)c1 | -36% | 50µM* | -21% | 45µM* | ? | 13µM*
CCCCCC(O)CCc1n[nH]c(=S)n1-c1ccccc1 (stereo not drawn) | 13% | 5%[57.1 µM] | -2% | 8.9µM* | -12 | 20µM*
CCN(CC)c1ccc(C(=O)c2ccccc2C(=O)O)c(O)c1 | 40% | 24% | -6% | -10%[59 µM] | . | -7%
COc1ccccc1CNC(=O)CCCn1c(=O)c2ccccc2n(Cc2ccc(F)cc2)c1=O | 25% | 1% | . | -1%[59 µM] | . | 2%
Cc1cc(-c2c(C)[nH]n(-c3ccccc3)c2=O)n(-c2ccccc2)n1 | 15% | -31% | 0% | . | . | -17%
CCc1nnc2c(Nc3ccc(Br)c(C)c3)nc3ccccc3n12 | 25% | 4% | . | ? | . | ?
COc1ccc2c(c1C)CCC(C)(C#N)C2=O (stereo not drawn) | 27% | . | -8% | . | -3 | 1%
Cc1nnc(SCC(=O)Nc2ccccc2C(=O)NC2CC2)s1 | 56% | 11% | -3% | 45µM* | 1 | 3%
CCOc1ccc(NC(=O)CN(C)C(=O)c2ccccc2Cc2ccccc2)cc1OCC | 21% | -29% | 9% | 6%[59 µM] | 13 | -20%
Cc1ccc(C)c(NC(=O)c2cc([N+](=O)[O-])cc([N+](=O)[O-])c2)c1 | 21% | 4% | -9% | 17% | 5 | -6%
CCc1nc2ccc(C(=O)N(C)CCCN(C)C)cn2c1N(C=O)CCC(C)C | . | . | -13% | . | 0 | .
O=C(Cn1cnc2sc3c(c2c1=O)CCCC3)NCC(=O)Nc1c(F)cc(F)cc1Br | 2% | -5% | 30µM* | 43% | -6 | ?
O=C(NCCCN1CCCC1=O)c1ccc(S(=O)(=O)Nc2cccc(C(F)(F)F)c2)cc1 | 5% | -3% | 0% | 4% | 1 | -10%
Cc1cc(C)cc(-n2nnn(C3C/C(=N/NC(N)=S)C4OCC3O4)c2=S)c1 (stereo not drawn) | -15% | -22% | -16% | 50µM* | -3 | ?
Cc1cccc(NC(=O)COc2coc(CN3CCN(c4ccccc4)CC3)cc2=O)c1 | 12% | -36% | -3% | ? | -2 | -17%
COC(=O)C1CCN(C(=O)CSc2ccccc2)CC1 | 31% | 5% | 21µM* | -9%[59 µM] | 1 | -16%
CCc1ccc(-c2c(C)sc(NC(C)=O)c2C(N)=O)cc1 | -34% | -8% | 27µM* | 11µM* | -11 | ?
O=C(O)c1cc(=O)c2c(Cl)cc(Cl)cc2[nH]1 | 4% | . | -3% | 16%[12.7 µM] | -59* | 50µM*
CC(C)CC(=O)N1CCN(Cc2cccc(F)c2)CC1 | ? | 56µM* | 0% | -46%[12.7 µM] | -9 | 4.5µM*
SMILES | HP1b binding inh | BAZ2B block | PLK1 PBD inh | G9a block | PI5P4K alpha inh | JMJD2A Tudor
O=P(O)(O)OC[C@H]1O[C@](O)(COP(=O)(O)O)[C@@H](O)[C@@H]1O | . | . | . | 2%[12.7 µM] | . | .
COc1cc(NC(=O)c2ccc(OCc3c(C)noc3C)c(OC)c2)cc(OC)c1 | 25% | . | 2% | . | 5 | -12%
CC(=O)c1c(C)[nH]c(C(=O)Nc2cccc(C)c2C)c1C | 2% | 1% | 2% | -8% | -3 | -13%
O=C(C[C@H]1C[C@H](C(=O)N2CCCCC2)[C@@]2(CCc3ccccc3)c3[nH]c4ccc(Cl)cc4c3CCN2C1=O)NCCC1=CCCCC1 | 24% | . | -2% | . | -1 | -14%
CCC(=O)N1CCC1(C)C(=O)Nc1ccc(OC(F)F)cc1 (stereo not drawn) | . | . | -2% | . | 3 | .
C=CCSc1nnc(NC(=O)C2=COCCO2)s1 | 33% | -6% | -8% | 35µM* | 4 | -12%
CCC(C)(C)c1nnc(NC(=O)C2CCN(C(=O)c3ccco3)CC2)s1 | ? | ? | 2.4µM* | 1.8µM* | ? | 35µM*
COc1cc(C(=S)N2CCOCC2)ccc1OC(=O)c1ccccc1 | 13% | -26% | -23% | 40µM* | -6 | -10%
CC1Sc2ccc(C(=O)NCc3ccccn3)cc2NC1=O (stereo not drawn) | ? | -16% | 17µM* | ? | -25 | ?
CCOC(=O)c1[nH]cnc1N=Nc1c(O)ccc2ccccc12 | -31% | 11µM* | -14% | 50µM* | 9 | 79µM*
O=C(NCCc1cccs1)c1ccc(Cn2c(SCc3ccccc3)nc3cccnc32)cc1 | 19% | -28% | . | -22%[59 µM] | . | -14%
OCCN1CCN(C(=S)c2ccc(Cl)c(Cl)c2)CC1 | ? | 8% | 4.7µM* | 2µM* | . | 56µM*
COC(=O)c1ccc(-n2ccnc2)cc1 | 5% | -21% | -4% | 9% | 1 | -10%
C/C(=N\N=C1\NC(=O)C(CC(=O)O)S1)c1ccccn1 (stereo not drawn) | 51% | 50µM* | -3% | . | -1 | ?
CC(C)(C)OC(=O)[C@H](Cc1ccccc1)NC(=O)c1nc[nH]c1C(=O)N1CCN(C(=O)OC(C)(C)C)CC1 | 44% | -7% | 1% | 0% | 2 | -20%
COc1ccc(NS(=O)(=O)c2cc3c(cc2C)N(C)CCO3)c(OC)c1 | -10% | 50µM* | 0% | ? | -2 | ?
Cc1cc(C)cc(NC(=O)Cn2c(=O)n(Cc3ccco3)c(=O)c3oc4ccccc4c32)c1 | 38% | -20% | . | 1%[59 µM] | . | -11%
Cc1cc(C)c(S(=O)(=O)NCC(c2ccco2)N2CCN(c3ccccc3)CC2)c(C)c1 (stereo not drawn) | 14% | -22% | . | -4%[59 µM] | . | -22%
Cc1cccc(OCCSc2nc3ccccc3n2CC(=O)N2CCOCC2)c1C | -13% | ? | . | 10µM* | . | -26%
O=C(CCS(=O)(=O)c1ccc(Br)cc1)Nc1cc(F)ccc1F | 32µM* | 45µM* | ? | 50µM* | -15 | -19%[57.1 µM]
COc1ccc(C2C=C(c3ccccc3)Nc3nc(NS(=O)(=O)c4ccccc4)nn32)cc1 (stereo not drawn) | 22% | -7% | . | -7%[59 µM] | . | -16%
Cc1cccc(NC(=O)c2ccccc2Br)n1 | 33% | 8% | 27µM* | 22µM* | 0 | -1%
